Compound: C#CCNC(=O)CCSSCCC(=O)NCCc1ccc(C=O)c(C=O)c1
Assay: lysine labeling ratio R10:1 (500 µM / 50 µM probe), SILAC-ABPP in living cells; higher = lower intrinsic lysine reactivity toward the probe, active = 2 or less
Conditions: HeLa; probe concentrations 500 vs 50 µM
Outline: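 With forward and reverse label swaps, light and heavy SILAC HeLa cells, alive and in PBS at room temperature, were exposed to either 500 µM or 50 µM of an alkyne-tagged lysine probe bearing a disulfide link. After mixing, lysates were clicked to biotin-azide, cut with trypsin, pulled down on neutravidin, freed with DTT, alkylated and analysed on a TIMS-TOF Pro by LC-MS/MS. The per-lysine value R is the median over forward and reverse replicates of the filtered median high-probe/low-probe MS1 peptide ratio. It is capped at 20.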

Chain of UniProt Q13813 (Q13813 whole entry): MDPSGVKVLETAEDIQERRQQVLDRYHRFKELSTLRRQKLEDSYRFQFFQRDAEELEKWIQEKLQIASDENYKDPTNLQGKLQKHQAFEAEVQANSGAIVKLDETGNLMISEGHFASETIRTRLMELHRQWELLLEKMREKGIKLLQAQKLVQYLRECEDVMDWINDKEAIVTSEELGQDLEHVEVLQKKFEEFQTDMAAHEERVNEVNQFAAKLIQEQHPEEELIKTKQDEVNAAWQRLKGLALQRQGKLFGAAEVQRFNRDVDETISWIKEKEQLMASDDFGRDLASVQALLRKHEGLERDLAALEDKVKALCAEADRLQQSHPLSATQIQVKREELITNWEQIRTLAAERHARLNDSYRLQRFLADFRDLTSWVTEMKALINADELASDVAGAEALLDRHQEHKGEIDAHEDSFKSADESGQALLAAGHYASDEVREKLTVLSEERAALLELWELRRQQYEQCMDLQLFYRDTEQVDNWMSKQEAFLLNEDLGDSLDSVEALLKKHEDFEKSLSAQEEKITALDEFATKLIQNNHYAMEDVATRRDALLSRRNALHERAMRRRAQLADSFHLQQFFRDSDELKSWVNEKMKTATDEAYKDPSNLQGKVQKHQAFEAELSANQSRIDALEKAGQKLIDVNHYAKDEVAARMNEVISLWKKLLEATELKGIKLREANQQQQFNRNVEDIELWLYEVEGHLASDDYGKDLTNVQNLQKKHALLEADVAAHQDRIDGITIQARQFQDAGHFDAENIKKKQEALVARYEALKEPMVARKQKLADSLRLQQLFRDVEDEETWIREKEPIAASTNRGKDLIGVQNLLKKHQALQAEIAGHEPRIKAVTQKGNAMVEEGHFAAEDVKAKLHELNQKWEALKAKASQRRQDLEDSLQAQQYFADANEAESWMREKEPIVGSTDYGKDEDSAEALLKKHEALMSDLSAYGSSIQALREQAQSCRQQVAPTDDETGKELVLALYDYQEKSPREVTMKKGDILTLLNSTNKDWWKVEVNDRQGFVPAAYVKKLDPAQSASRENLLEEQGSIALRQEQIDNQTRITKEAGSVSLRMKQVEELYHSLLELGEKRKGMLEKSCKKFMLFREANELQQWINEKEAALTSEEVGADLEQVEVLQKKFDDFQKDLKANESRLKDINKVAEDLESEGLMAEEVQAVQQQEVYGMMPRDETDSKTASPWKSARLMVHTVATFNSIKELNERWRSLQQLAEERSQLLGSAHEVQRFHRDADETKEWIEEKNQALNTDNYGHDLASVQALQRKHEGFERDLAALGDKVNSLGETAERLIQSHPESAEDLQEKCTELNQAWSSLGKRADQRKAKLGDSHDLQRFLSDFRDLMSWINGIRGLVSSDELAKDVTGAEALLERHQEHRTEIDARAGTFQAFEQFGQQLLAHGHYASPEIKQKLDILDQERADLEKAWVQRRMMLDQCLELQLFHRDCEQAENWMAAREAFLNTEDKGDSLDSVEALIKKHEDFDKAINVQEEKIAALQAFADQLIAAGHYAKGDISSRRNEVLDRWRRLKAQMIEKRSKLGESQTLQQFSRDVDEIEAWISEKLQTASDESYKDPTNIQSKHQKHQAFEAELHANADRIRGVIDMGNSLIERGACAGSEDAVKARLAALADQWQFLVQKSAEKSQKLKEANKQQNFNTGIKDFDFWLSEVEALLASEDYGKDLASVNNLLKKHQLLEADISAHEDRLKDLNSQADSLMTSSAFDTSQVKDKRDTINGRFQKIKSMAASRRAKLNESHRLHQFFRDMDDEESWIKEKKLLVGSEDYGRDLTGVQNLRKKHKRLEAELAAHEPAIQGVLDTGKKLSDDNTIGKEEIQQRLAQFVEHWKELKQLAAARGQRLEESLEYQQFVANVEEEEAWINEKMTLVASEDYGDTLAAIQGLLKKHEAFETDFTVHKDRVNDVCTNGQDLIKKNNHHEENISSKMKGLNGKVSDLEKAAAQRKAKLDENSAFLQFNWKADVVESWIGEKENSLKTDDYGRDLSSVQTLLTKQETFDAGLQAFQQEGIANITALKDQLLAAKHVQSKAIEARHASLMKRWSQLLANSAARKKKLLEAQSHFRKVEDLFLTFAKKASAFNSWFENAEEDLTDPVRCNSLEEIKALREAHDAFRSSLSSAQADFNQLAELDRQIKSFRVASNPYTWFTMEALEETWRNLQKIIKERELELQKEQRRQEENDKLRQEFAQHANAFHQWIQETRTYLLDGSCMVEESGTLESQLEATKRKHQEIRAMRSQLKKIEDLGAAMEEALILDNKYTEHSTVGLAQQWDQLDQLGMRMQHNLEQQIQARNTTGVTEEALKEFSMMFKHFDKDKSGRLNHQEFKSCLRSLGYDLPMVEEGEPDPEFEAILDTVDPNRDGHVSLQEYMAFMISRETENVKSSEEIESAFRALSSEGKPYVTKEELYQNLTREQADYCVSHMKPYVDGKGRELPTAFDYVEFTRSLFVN
Chain of UniProt P61019 (P61019 whole entry, looked up): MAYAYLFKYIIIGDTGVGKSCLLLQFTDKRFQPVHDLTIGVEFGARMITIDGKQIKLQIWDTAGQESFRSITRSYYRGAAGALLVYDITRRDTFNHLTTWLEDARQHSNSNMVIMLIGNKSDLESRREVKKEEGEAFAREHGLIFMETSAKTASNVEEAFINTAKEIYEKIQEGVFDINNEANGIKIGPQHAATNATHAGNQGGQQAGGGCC
Chain of UniProt Q9Y639 (Q9Y639 whole entry): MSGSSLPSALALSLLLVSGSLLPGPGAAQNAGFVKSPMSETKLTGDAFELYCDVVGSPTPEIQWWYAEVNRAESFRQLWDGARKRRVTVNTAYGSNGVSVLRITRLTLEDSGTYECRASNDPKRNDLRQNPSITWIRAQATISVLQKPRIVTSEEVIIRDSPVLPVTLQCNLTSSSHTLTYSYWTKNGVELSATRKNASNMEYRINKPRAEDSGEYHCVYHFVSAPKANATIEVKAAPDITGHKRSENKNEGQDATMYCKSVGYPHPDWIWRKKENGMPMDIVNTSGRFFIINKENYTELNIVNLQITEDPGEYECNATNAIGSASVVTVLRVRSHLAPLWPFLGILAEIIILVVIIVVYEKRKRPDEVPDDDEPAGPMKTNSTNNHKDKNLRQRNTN
Chain of UniProt P48643 (P48643 whole entry): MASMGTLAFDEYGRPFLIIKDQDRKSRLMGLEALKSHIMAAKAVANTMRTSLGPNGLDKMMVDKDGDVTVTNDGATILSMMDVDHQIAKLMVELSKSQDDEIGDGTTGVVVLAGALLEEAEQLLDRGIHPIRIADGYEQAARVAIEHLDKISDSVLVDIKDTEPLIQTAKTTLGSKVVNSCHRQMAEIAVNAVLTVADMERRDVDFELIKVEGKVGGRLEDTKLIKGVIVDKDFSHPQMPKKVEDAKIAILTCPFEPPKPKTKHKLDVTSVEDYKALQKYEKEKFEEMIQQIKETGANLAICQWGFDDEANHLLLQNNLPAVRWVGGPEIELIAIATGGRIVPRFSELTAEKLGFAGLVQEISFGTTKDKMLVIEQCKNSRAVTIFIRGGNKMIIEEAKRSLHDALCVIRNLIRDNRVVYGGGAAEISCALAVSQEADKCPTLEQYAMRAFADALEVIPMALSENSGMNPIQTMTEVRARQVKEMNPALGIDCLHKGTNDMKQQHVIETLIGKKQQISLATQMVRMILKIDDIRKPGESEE
Chain of UniProt Q14114 (Q14114 whole entry): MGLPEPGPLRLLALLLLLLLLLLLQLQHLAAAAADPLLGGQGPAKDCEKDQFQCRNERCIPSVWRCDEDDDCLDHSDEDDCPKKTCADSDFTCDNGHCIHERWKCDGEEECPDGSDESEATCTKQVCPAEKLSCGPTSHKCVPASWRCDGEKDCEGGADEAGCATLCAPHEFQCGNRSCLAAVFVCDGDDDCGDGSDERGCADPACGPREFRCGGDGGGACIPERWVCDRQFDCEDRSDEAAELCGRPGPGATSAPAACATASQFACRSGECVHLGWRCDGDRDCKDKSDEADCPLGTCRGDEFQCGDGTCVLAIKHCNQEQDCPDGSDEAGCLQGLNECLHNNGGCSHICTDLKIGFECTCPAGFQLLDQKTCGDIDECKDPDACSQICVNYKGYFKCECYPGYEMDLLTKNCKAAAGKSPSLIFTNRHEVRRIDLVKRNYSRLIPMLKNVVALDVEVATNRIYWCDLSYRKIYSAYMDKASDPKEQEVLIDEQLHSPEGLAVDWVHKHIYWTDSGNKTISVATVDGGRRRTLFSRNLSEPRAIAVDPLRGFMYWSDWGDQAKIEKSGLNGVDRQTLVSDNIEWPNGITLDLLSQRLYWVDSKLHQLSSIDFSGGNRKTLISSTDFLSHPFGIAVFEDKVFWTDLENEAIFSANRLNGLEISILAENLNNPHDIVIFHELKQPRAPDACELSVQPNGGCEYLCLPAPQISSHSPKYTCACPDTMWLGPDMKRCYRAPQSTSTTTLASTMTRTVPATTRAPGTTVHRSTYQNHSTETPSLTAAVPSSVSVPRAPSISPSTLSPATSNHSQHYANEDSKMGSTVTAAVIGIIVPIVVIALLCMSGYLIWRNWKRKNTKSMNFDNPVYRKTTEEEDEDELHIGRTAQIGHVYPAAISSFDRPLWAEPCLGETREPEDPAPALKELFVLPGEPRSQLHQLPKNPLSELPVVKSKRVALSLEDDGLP
Chain of UniProt Q15904 (Q15904 whole entry): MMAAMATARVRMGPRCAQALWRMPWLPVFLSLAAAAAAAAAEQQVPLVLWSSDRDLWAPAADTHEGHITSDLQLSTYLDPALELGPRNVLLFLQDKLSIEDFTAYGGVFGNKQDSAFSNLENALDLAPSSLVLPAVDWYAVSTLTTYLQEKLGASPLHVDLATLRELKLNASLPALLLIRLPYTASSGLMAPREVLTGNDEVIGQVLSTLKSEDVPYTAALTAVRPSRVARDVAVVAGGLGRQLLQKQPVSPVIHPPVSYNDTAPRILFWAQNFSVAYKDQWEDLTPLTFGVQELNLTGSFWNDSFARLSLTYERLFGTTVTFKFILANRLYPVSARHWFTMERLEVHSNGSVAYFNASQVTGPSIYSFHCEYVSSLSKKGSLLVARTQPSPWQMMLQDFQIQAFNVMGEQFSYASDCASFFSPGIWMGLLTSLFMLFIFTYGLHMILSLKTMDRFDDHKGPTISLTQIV

Lysine labeling ratio R10:1, active:
RAB2A (lysine site: K130) (UniProt P61019) 1.45, DSG2 (lysine site: K451) (UniProt Q14126) 0.823, UniProt P26639 (lysine site: K549) 0.996, SPTAN1 (lysine site: K1419) (UniProt Q13813) 0.907, VAPB (lysine site: K174) (UniProt O95292) 1.61, HSPG2 (lysine site: K3155) (UniProt P98160) 1.37, ATP6AP1 (lysine site: K380) (UniProt Q15904) 1.79, UniProt P52803 (lysine site: K166) 0.58, LRP8 (lysine site: K567) (UniProt Q14114) 1.53, UniProt Q13275 (lysine site: K239) 1.5, NPTN (lysine site: K260) (UniProt Q9Y639) 1, RDX (lysine site: K520) (UniProt P35241) 1.76, TPM4 (lysine site: K44) (UniProt P67936) 1.15, UniProt Q12904 (lysine site: K35) 1.92, SPTAN1 (lysine site: K1543) (UniProt Q13813) 1.58

Lysine labeling ratio R10:1, inactive:
GAPDH (lysine site: K117) (UniProt P04406) 3.17, PTBP1 (lysine site: K271) (UniProt P26599) 2.72, SFN (lysine site: K77) (UniProt P31947) 3.35, IGF2R (lysine site: K1924) (UniProt P11717) 3.04, RER1 (lysine site: K181) (UniProt O15258) 7.46, TNKS1BP1 (lysine site: K1680) (UniProt Q9C0C2) 2.22, CCT5 (lysine site: K392) (UniProt P48643) 2.73, UniProt O95084 (lysine site: K331) 4.02, UniProt Q15149 (lysine site: K1626) 2.37, PLS3 (lysine site: K91) (UniProt P13797) 2.1, DDX3X (lysine site: K118) (UniProt O00571) 4.1, UniProt Q99623 (lysine site: K250) 3.72, NPR3 (lysine site: K208) (UniProt P17342) 5.04, DNASE1L1 (lysine site: K33) (UniProt P49184) 11, CACNA2D1 (lysine site: K842) (UniProt P54289) 4.24, UniProt Q15149 (lysine site: K3384) 4.26, SEMA3C (lysine site: K431) (UniProt Q99985) 2.67, LRP1 (lysine site: K3803) (UniProt Q07954) 3.09, RPL22 (lysine site: K80) (UniProt P35268) 2.72, RPL14 (lysine site: K103) (UniProt P50914) 3.31, FAT4 (lysine site: K2561) (UniProt Q6V0I7) 2.59, PTPRF (lysine site: K1103) (UniProt P10586) 7.4, THBS1 (lysine site: K300) (UniProt P07996) 2.22, EFNB2 (lysine site: K83) (UniProt P52799) 2.34, NRP1 (lysine site: K534) (UniProt O14786) 2.17

Source: the supplement of paper PMC11001985
